# Reference: PubChem BioAssay (NCATS)
# Inconclusive results are not listed. Activity calls are given as the source filed them. Calls follow the shape of the dose curve; as a rule, active = well fitted inhibition curve with a large enough effect; inconclusive = small, poorly fitted or top-dose-only effect; inactive = flat fitted curve, though single readings scatter.
# Test system: Zika virus NS2B-NS3 protease
# Assay: Primary screen GU AMC qHTS for Zika virus inhibitors (AID 1347154); also: nearly all actives have a fitted effect of over 70% in size;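 as to activity change, negative = inhibition: 0% = no-inhibitor control and -100% = no-enzyme control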
# Details: Zika NS2B-NS3 unlinked protease, AMC fluorogenic substrate; series mostly up to 54.1 µM; activity change, negative = inhibition: at the top concentration
# How it was run: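 Fluorogenic AMC-substrate cleavage by noncovalent NS2B-NS3 protease complex (25 nM, pH 8.0 Tris buffer with Tween 20) followed for 15 minutes at room temperature (~20% conversion). Percent inhibition from ex340/em450 signal change, fitted by 4-parameter Hill equation.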
# Potency is read from the fitted curve at half-maximal effect.
SMILES,"activity change, negative = inhibition",Potency
CN(C)CCn1nnnc1SCC1=C(C(=O)O)N2C(=O)[C@@H](NC(=O)Cc3csc(N)n3)[C@H]2SC1,4.57% (inactive),
CC(C(=O)O)c1ccc2c(c1)[nH]c1ccc(Cl)cc12 (centres undefined),4.97% (inactive),
CN1CCC[C@H]1c1cccnc1,5.79% (inactive),
CCCOC(=O)c1ccc(O)cc1,6.4% [at 104 µM] (inactive),
NC(=O)C(c1ccccc1)(c1ccccc1)[C@@H]1CCN(CCc2ccc3c(c2)CCO3)C1,-8.28% (inactive),
Cc1nc2sccn2c(=O)c1CCN1CCC(=C(c2ccccc2)c2ccc(F)cc2)CC1,-15.8% (inactive),
CCOc1ccc2nc(S(N)(=O)=O)sc2c1,-18.6% (inactive),
COC(=O)C1=C(C)NC(C)=C(C(=O)OCC(C)C)C1c1ccccc1[N+](=O)[O-] (centres undefined),,inactive
COc1ccnc2c1CCCCC2S(=O)c1nc2ccccc2[nH]1 (centres undefined),,35.5 µM (active)
CCCCCC(O)c1cccc(OCc2ccc3ccccc3n2)c1 (centres undefined),14.2% [at 6.83 µM] (inactive),
CC(C(=O)O)c1ccc(C(=O)c2ccccc2)s1 (centres undefined),-5.98% (inactive),
COC(=O)C1=C(C)NC(C)=C(C(=O)OCC(C)=O)C1c1ccccc1[N+](=O)[O-] (centres undefined),-2.21% (inactive),
C/C(=N\O)c1ccc(OCC(=O)N2CCCCC2)cc1,5.22% (inactive),
CC(C)(C)c1nnc(NS(=O)(=O)c2ccc(N)cc2)s1,-1.9% (inactive),
CCCCCCCCCCCCCCCC(=O)OC(C)C,1.2% (inactive),
CN(C)[C@@H]1C(=O)C(C(=O)NCN2CCCC2)=C(O)[C@@]2(O)C(=O)C3=C(O)c4c(O)cccc4[C@@](C)(O)C3C[C@@H]12 (some centres undefined),-14.3% (inactive),
c1ccc2sc(SSc3nc4ccccc4s3)nc2c1,-1.43% [at 25.8 µM] (inactive),

SMILES,"activity change, negative = inhibition",Potency
c1ccc2sc(SN3CCOCC3)nc2c1,-8.6% (inactive),
O=C(O)[C@@H]1C[C@@H](C(=O)O)N1,,inactive
Cc1ccc2c(n1)Oc1ccc(C(C)C(=O)OCC(=O)N(C)C)cc1C2 (centres undefined),,inactive
C[N+]1(C)[C@@H]2CC(OC(=O)[C@H](CO)c3ccccc3)C[C@H]1[C@@H]1O[C@@H]12 (some centres undefined),-3.98% (inactive),
O=C(O)c1cc([N+](=O)[O-])ccc1NCCCc1ccccc1,4.05% (inactive),
O=C(O)c1cc(O)c(O)c(O)c1,-5.76% (inactive),
O=C(O)c1cc(=O)c2ccccc2[nH]1,-14% (inactive),
CC(=O)c1ccc(OCC(=O)N2CCCCC2)cc1,-4.44% (inactive),
O=C(O)Cc1cccc(-c2cc(CCCCCCc3ccc(O[C@H]4O[C@H](CO)[C@@H](O)[C@H](O)[C@@H]4O)c(-c4cccc(CC(=O)O)c4)c3)ccc2O[C@H]2O[C@H](CO)[C@@H](O)[C@H](O)[C@@H]2O)c1,1.91% [at 0.59 µM] (inactive),
CN1CCN(c2cc3c(nn2)Oc2ccccc2N3C)CC1,,9.89 µM (active)
COc1cc(CNC(=O)CCCC/C=C/C(C)C)ccc1O,5.75% [at 104 µM] (inactive),
O=C(O)c1ccccc1Nc1cccc(C(F)(F)F)c1,-2.28% (inactive),
Ic1ccc(N2CCN(Cc3c[nH]c4ncccc34)CC2)cc1,-4.17% (inactive),
COc1cc2c3cc1Oc1cc(ccc1O)C[C@@H]1c4c(cc(OC)c(O)c4Oc4ccc(cc4)C[C@@H]3N(C)CC2)CC[N+]1(C)C,-2.37% (inactive),
CC(=O)SCC(CC(=O)c1ccc(C)cc1)C(=O)O (centres undefined),-2.95% (inactive),
CC1(C)C[C@@H]1C(=O)N/C(=C\CCCCSC[C@H](N)C(=O)O)C(=O)O,9.2% (inactive),
N#C/C(=C\c1ccc(O)c(O)c1)C(=O)NCc1ccccc1,15.3% (inactive),
